What follows are sequences tested on RARb homodimer (NR concentration 270 nM) (assay: PBM binding z-score (relative to random genomic background probes); higher = stronger binding; sequences stand for … in GC…GCGATTGACAGCGTAGAATGAAGG).
Procedure, shortened: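 Ligand-free nuclear receptor dimers were bound for 1 h to custom Agilent 4×180K protein-binding microarrays. Detection used antibodies against each partner (one per run). Binding z-scores rest on regression-normalized fluorescence, with random background probes as the reference.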
With TCATATAGGTATAAGGTGAAAGTCGGTGTGGTAA the PBM binding z-score was 1.17. For GCTATTAGTTGAAAGAGCAACCGAATGATTCTCG, the PBM binding z-score was -0.533. ACTAGCAGGCCATGTTTGGGTCACTCAAACAAAG was tested, and the PBM binding z-score was 1.98. Work on ATCTCTAGGTAACAAGTTCACTGAAAGAGAGGAC yielded a PBM binding z-score of 2.61. For TCTGCTAGGGCAACGATGGTCAGCTAATCTGCTA, the PBM binding z-score was 0.762. GCTTGTAGATCAAGGTAAAGAAAGACTAAGCTAA gave a PBM binding z-score of -0.851. With TCTGCTAAGTCAACGATGGTCAGCTAATCTGCTA the PBM binding z-score was -0.66. With CCTACTGGGCCACGAAAGGTCGTTGATTCAGTGA the PBM binding z-score was 2.27. CAAACTAGGTCGAGAGGTCAAAGTCCGCTTCCCG showed a PBM binding z-score of 4.73. Sequence ACAGACAGGTGATGAAGGTAAGTCAGGCTATCAT has a PBM binding z-score of 0.406. In the case of ATCGAACGGTCGAAGGTGAGTATACCCACCCGAA, the PBM binding z-score is reported as 0.62. AGAATGAGGTTAAGATCAGGGAAACAGAATACAT gave a PBM binding z-score of 0.9. ATATGTAGGTTAACGGTCATTCAGGTTGGTTCGC showed a PBM binding z-score of 2.72. For TCTGCTAGGTCAGATGGTCAGCTAACGAGCTGCC, the PBM binding z-score was 2.5. Sequence TCTGCGAGGTCAGTTGGTCAGCTAACGAGCTGCC has a PBM binding z-score of 3.86. With TCGAGTAGGGTAGTCGGGGCATTCAGCCAACATA the PBM binding z-score was 0.403. For AGAATGAGGTTACCAATGATCAGGGAAACGCTTG, the PBM binding z-score was 0.796. Sequence GCGACTGGGGCAAAGCGGGTTACCATAAGGTTGG has a PBM binding z-score of 0.945. AGAATGAGGTTATTAAGATCATGGAATTGCGGTC gave a PBM binding z-score of 0.78. Sequence GCGACTGGGGCATCAGCAGGTTACCCTAACTTAA has a PBM binding z-score of 0.901. CCTACTGGGCCACGAAAGGTCATTGTTTCAGTGA showed a PBM binding z-score of 4.64. CCCACTGGGCCATCAGGTCATTGATATCAACGTT was tested, and the PBM binding z-score was 2.77. Sequence TCGAGTAGGTTACCAATCGGGCATTCAGCTTTCT has a PBM binding z-score of 0.187. ATCACTAGGTAAAGTTCAGTGAAAGATCGATAGA showed a PBM binding z-score of 2.57. Sequence CCTATTACTTGACCATAAGGGCAACCGAAGCTCG has a PBM binding z-score of 1.99. CCTCGGAGGACAGGAGGTCAGAGCTGTCCGCTTT showed a PBM binding z-score of 3.17. TCTATTAATTGAAGGGCAACCGACGAGTCCGTTT gave a PBM binding z-score of 1.05. ATCGCTAGGTAAAGTTCAGTGAAAGATCGATAGA was tested, and the PBM binding z-score was 2.03. With ACTAGCAGGCCAGGGGTCACTCAAGATTAGTCCG the PBM binding z-score was 4.12. Sequence AGAATGAGGTTAGTAAGATCAGGGAATTGCGGTC has a PBM binding z-score of 0.918. Work on CTTGAAAGGTCGGTTGAGGTGAGTATACGGATAA yielded a PBM binding z-score of 2.58. With TGAATGAGGTAATAAGATCAGGGAACGTTGCAAA the PBM binding z-score was -0.532. In the case of TCGAGTAGGTTAGCAATGGGGCATTCAGCTTTCT, the PBM binding z-score is reported as 0.353. CAAACTAGGTCAAAGGTCACAGTCGAGCCAACCA gave a PBM binding z-score of 5.31. In the case of CTCCCAAGGTGAACAAGGTCGTTGATTACTATTC, the PBM binding z-score is reported as 2.05. GGAACTAGGGCAAGTTGATAGCAGAGTTTGATGG showed a PBM binding z-score of 1.11. For AGACAAAGTTCATCTAGGTAACGTAAGATATGCT, the PBM binding z-score was 4.12. Sequence TGAATGAGGTTACAAGATCAGGGAACGTTGCAAA has a PBM binding z-score of 0.458. GCTATTAGTTGAAAGGGCGACCGAATGATTCTCG was tested, and the PBM binding z-score was 0.767. Sequence TCTTGTAGATCAATAGAGGTTATGAAAGTGCGCT has a PBM binding z-score of 1.
